The record followed here is PubChem BioAssay (EPA / NIEHS).

Assay [1] has as its target Retinoic acid receptor RXR-alpha (Homo sapiens) (UniProt P19793). In words: OT_NURR1_NURR1RXRa_0480: Odyssey Thera (OT) 8-hour HEK293T Protein Complementation Assay for Nurr1/retinoid X receptor (RXR) (AID 2283385; active = hit-call score of the fitted dose curve at least 0.9, where 1 is the maximum). In a few lines:
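Read-out: fluorescence from protein-fragment complementation between Nurr1 and RXRα in human HEK293T cells, 8 h after dosing. DMSO served as negative control; increased signal counted as activity.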

Assay [2] has the same target. In words: OT_NURR1_NURR1RXRa_1440: Odyssey Thera (OT) 24-hour HEK293T Protein Complementation Assay for Nurr1/retinoid X receptor (RXR) (AID 2283386; active = hit-call score of the fitted dose curve at least 0.9, where 1 is the maximum). In a few lines:
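Fluorescence PCA read-out; HEK293T; 24 h post-dose; bait/prey fused to reporter fragments; gain-of-signal fit vs DMSO negative control.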

Assay [3] concerns the target Peroxisome proliferator-activated receptor gamma (Homo sapiens) (UniProt P37231). In words: OT_PPARg_PPARgSRC1_0480: Odyssey Thera (OT) 8-hour Protein-Complementation Assay for Peroxisome Proliferator-activated Receptor Gamma / SRC-1 Co-activator (AID 2283387; active = hit-call score of the fitted dose curve at least 0.9, where 1 is the maximum). In a few lines:
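Split-YFP (IFP1/IFP2) PPARg/SRC-1 reporter, HEK293T, 37 °C, 5% CO2; 8 h compound; formaldehyde fix + Draq5; high-content imaging, N/C ratio, ≥350 cells/image, positive direction vs DMSO.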

Assay [4] shares this target. In words: OT_PPARg_PPARgSRC1_1440: Odyssey Thera (OT) 24-hour Protein-Complementation Assay for Peroxisome Proliferator-activated Receptor Gamma/ SRC-1 Co-activator (AID 2283388; active = hit-call score of the fitted dose curve at least 0.9, where 1 is the maximum). In a few lines: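 HEK293T transiently transfected with PPARg/SRC-1 split-Venus YFP fusions 48 h before dosing, then treated 24 h at 37C. Fixed cells imaged; nuclear/cytoplasmic 488 nm fluorescence ratio, gain of signal versus DMSO.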

Assay [5] is described as follows: CEETOX_H295R_11DCORT: CeeTox H295R High-throughput Steroidogenesis Assay for 11-Deoxycortisol (11DCORT) (AID 2283432).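 For AC50: 11-deoxycortisol secreted into the medium measured by LC-MS/MS.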 As to conditions: actives raise or lower the signal. In a few lines: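 Steroidogenesis in human H295R cells: 48 h chemical exposure after forskolin priming, 11-deoxycortisol measured by LC-MS/MS.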
Assay [6] is described as follows: CEETOX_H295R_OHPREG: CeeTox H295R High-throughput Steroidogenesis Assay for OH-Pregnenolone (OHPREG) (AID 2283434). As to conditions: actives raise or lower the signal. In a few lines:
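Secreted 17alpha-hydroxypregnenolone measured by HPLC-MS/MS after liquid-liquid extraction. Human adrenal H295R cells received 48 h forskolin (10 uM) stimulation before 48 h chemical exposure at 0.1% final DMSO; MTT viability in same wells; bidirectional fit against DMSO.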

Assay [7] in a line: CEETOX_H295R_CORTIC: CeeTox H295R High-throughput Steroidogenesis Assay for Corticosterone (CORTIC) (AID 2283437). To be noted: actives raise or lower the signal. In a few lines:
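Medium corticosterone was quantified by tandem mass spectrometry following 48 hours of chemical exposure (0.1% DMSO) in human H295R cells previously stimulated 48 hours with 10 uM forskolin. Viability checked by MTT; chemicals diluted and retested when viability fell below 70%.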

A short description of assay [8]: CEETOX_H295R_DOC: CeeTox H295R High-throughput Steroidogenesis Assay for DOC (AID 2283439). As to conditions: actives raise or lower the signal. In a few lines:
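Human adrenocortical H295R cells, passages up to 10, received 10 uM forskolin for 48 h before chemical addition. After another 48 h exposure in 0.1% DMSO, secreted DOC was measured by LC-MS/MS, with gain or loss fitted against DMSO controls.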

Assay [9] is described as follows: CEETOX_H295R_ESTRADIOL: CeeTox H295R High-throughput Steroidogenesis Assay for Estradiol (AID 2283440).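 Note: estradiol secreted into medium quantified by LC-MS/MS after dansyl derivatisation.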 As to conditions: actives raise or lower the signal. In a few lines: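 H295R cells pre-stimulated 48 h with 10 uM forskolin, then exposed 48 h to chemical in 0.1% DMSO. Medium estradiol quantified by MTBE extraction, dansyl derivatisation and HPLC-MS/MS; bidirectional fit versus DMSO; MTT viability required >/=70%.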

Assay [10] is described as follows: CEETOX_H295R_ESTRONE: CeeTox H295R High-throughput Steroidogenesis Assay for Estrone (AID 2283441).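 Note: estrone secreted into medium measured by LC-MS/MS after dansyl derivatization.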 To be noted: actives raise or lower the signal. In a few lines:
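Forskolin-stimulated H295R cells are treated 48 h with chemical, and estrone in the medium is measured by LC-MS/MS. Activity is fitted in both directions relative to DMSO controls, with chemicals diluted until MTT viability reaches at least 70%.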

Assay [11] can be described thus: CEETOX_H295R_PROG: CeeTox H295R High-throughput Steroidogenesis Assay for Progesterone (PROG) (AID 2283442). As to conditions: actives raise or lower the signal. In a few lines: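 H295R adrenal cells prestimulated 48 h with 10 uM forskolin, then exposed 48 h to test chemical in 0.1% DMSO. Progesterone in medium quantified by HPLC-MS/MS after MTBE extraction; viability checked by MTT in same wells.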

Read-out in assay [12]: Tumor necrosis factor receptor superfamily member 6 (Homo sapiens) (UniProt P25445)
In words: LTEA_HepaRG_FAS: Life Technologies and Expression Analysis (LTEA) Assay for Fas cell surface death receptor (FAS) using HepaRG (AID 2283447). As to conditions: mRNA level, 48 h; actives raise or lower the signal. In a few lines:
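FAS transcript level was measured by TaqMan qRT-PCR against three housekeeping genes after 48 h chemical exposure. Cells were HepaRG, 0.5% DMSO vehicle, with a top concentration of 100 uM and half-log dilutions over eight points, in duplicate.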

Read-out in assay [13]: Fatty acid synthase (Homo sapiens) (UniProt P49327)
In words: LTEA_HepaRG_FASN: Life Technologies and Expression Analysis (LTEA) Assay for Fatty Acid Synthase (FASN) using HepaRG (AID 2283448).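 For AC50: differentiated human HepaRG liver cells in serum-free induction medium.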 To be noted: mRNA level, 48 h; actives raise or lower the signal. In a few lines:
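HepaRG, 48 h exposure, 8-pt half-log series top 100 uM, 0.5% DMSO vehicle, duplicates. Readout: FASN transcript by Fluidigm qRT-PCR; housekeeping-normalized; bidirectional curve fit vs DMSO baseline.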

Read-out in assay [14]: Cyclin D2 (CCND2), CCND2 (gene 894)
In words: LTEA_HepaRG_CCND2: Life Technologies and Expression Analysis (LTEA) Assay for Cyclin D2 (CCND2) using HepaRG (AID 2283449). To be noted: mRNA level, 48 h; actives raise or lower the signal. In a few lines:
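CCND2 transcript levels, quantified by qRT-PCR and normalised to three housekeeping genes, were fitted bidirectionally against 0.5% DMSO. HepaRG cultures were dosed 48 h in duplicate with an 8-point half-log series up to 100 uM.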

Read-out in assay [15]: Cyclin Dependent Kinase Inhibitor 1A (CDKN1A), CDKN1A (gene 1026)
In words: LTEA_HepaRG_CDKN1A: Life Technologies and Expression Analysis (LTEA) Assay for Cyclin Dependent Kinase Inhibitor 1A (CDKN1A) using HepaRG (AID 2283450). As to conditions: mRNA level, 48 h; actives raise or lower the signal. In a few lines: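 Differentiated HepaRG cells in serum-free induction medium, exposed 48 h in duplicate to eight half-log concentrations up to 100 uM in 0.5% DMSO. mRNA measured by TaqMan qRT-PCR, normalized to ACTB, GAPDH, POLR2A; bidirectional fit versus DMSO.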

Read-out in assay [16]: Cyclin D1 (CCND1), CCND1 (gene 595)
In words: LTEA_HepaRG_CCND1: Life Technologies and Expression Analysis (LTEA) Assay for Cyclin D1 (CCND1) using HepaRG (AID 2283451).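 For AC50: differentiated human HepaRG liver cells in serum-free induction medium; TaqMan qRT-PCR transcript level normalised to ACTB GAPDH and POLR2A housekeeping genes.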 To be noted: mRNA level, 48 h; actives raise or lower the signal. In a few lines: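 Differentiated HepaRG cells exposed 48 h in serum-free induction medium to eight half-log concentrations from 100 uM top, 0.5% DMSO, duplicates. CCND1 mRNA measured by Fluidigm TaqMan qRT-PCR, normalised to ACTB, GAPDH, POLR2A; bidirectional fit.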

Read-out in assay [17]: flavin-containing dimethylaniline monooxygenases 3 (FMO3), FMO3 (gene 2328)
In words: LTEA_HepaRG_FMO3: Life Technologies and Expression Analysis (LTEA) Assay for flavin-containing dimethylaniline monooxygenases 3 (FMO3) using HepaRG (AID 2283453).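 For AC50: differentiated human HepaRG liver cells in serum-free induction medium; FMO3 transcript by TaqMan qRT-PCR normalized to ACTB GAPDH and POLR2A.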 To be noted: mRNA level, 48 h; actives raise or lower the signal. In a few lines: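 Eight-point concentration-response in serum-free HepaRG cultures (top 100 uM, 0.5% DMSO, 48 h). Read-out: FMO3 mRNA level normalized to three endogenous control genes, fitted bidirectionally versus vehicle.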

Assay [18] can be described thus: CEETOX_H295R_CORTISOL: CeeTox H295R High-throughput Steroidogenesis Assay for Cortisol (AID 2283438).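 Note: cortisol secreted into medium quantified by LC-MS/MS.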 To be noted: actives raise or lower the signal. In a few lines:
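Read-out: cortisol in culture medium by reverse-phase C18 HPLC with ESI-positive tandem MS, after MTBE liquid-liquid extraction. Cells: human adrenal H295R, forskolin-primed (10 uM, 48 h) before 48 h chemical exposure in 0.1% DMSO.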

Read-out in assay [19]: catalase (CAT), CAT (gene 847)
In words: LTEA_HepaRG_CAT: Life Technologies and Expression Analysis (LTEA) Assay for catalase (CAT) using HepaRG (AID 2283452). As to conditions: mRNA level, 48 h; actives raise or lower the signal. In a few lines: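 Expression of CAT was quantified by TaqMan qRT-PCR with ACTB/GAPDH/POLR2A normalization after 48 h chemical exposure of HepaRG. Eight-point half-log series, top 100 uM, in 0.5% DMSO; gain or loss fitted against vehicle.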

Assay [20] is described as follows: CEETOX_H295R_ANDR: CeeTox H295R High-throughput Steroidogenesis Assay for Androstenedione (ANDR) (AID 2283436). To be noted: actives raise or lower the signal. In a few lines:
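Medium from 48 h chemical-treated H295R adrenal cells was extracted with MTBE and androstenedione measured by LC-MS/MS. Activity was fit in both directions relative to DMSO. Cytotoxic concentrations were re-tested after dilution until MTT viability reached ≥70%.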

Where “and” joins values, the source holds several entries; their conditions need not be identical. Equal entries are not always repeated. Records with an inconclusive call do not appear. More than one record can exist for a structure, and the calls need not agree. Calls of active or inactive are those of the source. Rule for the calls, unless noted: active = hit-call score of the fitted dose curve at least 0.9, where 1 is the maximum; inactive = score below 0.9.

Sequence of Retinoic acid receptor RXR-alpha (Homo sapiens) (P19793 whole entry, looked up, the tested form may be a part): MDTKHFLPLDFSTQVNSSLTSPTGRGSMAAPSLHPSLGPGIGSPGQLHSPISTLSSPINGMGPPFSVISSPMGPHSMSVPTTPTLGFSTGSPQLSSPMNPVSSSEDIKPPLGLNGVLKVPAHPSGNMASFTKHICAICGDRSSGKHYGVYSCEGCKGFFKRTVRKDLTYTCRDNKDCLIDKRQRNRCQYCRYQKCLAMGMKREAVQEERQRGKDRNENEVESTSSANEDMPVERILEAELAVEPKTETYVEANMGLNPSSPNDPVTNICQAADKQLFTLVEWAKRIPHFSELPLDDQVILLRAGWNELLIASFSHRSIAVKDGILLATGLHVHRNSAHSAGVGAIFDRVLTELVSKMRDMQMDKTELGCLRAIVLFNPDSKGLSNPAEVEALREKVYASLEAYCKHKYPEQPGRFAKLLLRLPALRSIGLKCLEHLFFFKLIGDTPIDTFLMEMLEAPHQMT
Sequence of Peroxisome proliferator-activated receptor gamma (Homo sapiens) (P37231 whole entry, looked up): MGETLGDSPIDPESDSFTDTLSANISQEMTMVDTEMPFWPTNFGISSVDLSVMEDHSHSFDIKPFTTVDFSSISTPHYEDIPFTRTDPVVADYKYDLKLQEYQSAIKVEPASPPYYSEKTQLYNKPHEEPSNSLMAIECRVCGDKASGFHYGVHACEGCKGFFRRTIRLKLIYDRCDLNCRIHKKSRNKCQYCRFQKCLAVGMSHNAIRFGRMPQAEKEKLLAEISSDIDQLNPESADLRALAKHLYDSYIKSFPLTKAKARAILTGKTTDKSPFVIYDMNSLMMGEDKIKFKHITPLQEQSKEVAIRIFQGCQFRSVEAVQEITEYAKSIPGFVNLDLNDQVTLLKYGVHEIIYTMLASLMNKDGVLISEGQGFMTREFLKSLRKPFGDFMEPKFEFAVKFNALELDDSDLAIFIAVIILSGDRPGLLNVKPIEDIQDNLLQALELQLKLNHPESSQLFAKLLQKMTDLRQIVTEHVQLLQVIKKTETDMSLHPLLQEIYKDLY
Sequence of Fatty acid synthase (Homo sapiens) (P49327 whole entry, looked up): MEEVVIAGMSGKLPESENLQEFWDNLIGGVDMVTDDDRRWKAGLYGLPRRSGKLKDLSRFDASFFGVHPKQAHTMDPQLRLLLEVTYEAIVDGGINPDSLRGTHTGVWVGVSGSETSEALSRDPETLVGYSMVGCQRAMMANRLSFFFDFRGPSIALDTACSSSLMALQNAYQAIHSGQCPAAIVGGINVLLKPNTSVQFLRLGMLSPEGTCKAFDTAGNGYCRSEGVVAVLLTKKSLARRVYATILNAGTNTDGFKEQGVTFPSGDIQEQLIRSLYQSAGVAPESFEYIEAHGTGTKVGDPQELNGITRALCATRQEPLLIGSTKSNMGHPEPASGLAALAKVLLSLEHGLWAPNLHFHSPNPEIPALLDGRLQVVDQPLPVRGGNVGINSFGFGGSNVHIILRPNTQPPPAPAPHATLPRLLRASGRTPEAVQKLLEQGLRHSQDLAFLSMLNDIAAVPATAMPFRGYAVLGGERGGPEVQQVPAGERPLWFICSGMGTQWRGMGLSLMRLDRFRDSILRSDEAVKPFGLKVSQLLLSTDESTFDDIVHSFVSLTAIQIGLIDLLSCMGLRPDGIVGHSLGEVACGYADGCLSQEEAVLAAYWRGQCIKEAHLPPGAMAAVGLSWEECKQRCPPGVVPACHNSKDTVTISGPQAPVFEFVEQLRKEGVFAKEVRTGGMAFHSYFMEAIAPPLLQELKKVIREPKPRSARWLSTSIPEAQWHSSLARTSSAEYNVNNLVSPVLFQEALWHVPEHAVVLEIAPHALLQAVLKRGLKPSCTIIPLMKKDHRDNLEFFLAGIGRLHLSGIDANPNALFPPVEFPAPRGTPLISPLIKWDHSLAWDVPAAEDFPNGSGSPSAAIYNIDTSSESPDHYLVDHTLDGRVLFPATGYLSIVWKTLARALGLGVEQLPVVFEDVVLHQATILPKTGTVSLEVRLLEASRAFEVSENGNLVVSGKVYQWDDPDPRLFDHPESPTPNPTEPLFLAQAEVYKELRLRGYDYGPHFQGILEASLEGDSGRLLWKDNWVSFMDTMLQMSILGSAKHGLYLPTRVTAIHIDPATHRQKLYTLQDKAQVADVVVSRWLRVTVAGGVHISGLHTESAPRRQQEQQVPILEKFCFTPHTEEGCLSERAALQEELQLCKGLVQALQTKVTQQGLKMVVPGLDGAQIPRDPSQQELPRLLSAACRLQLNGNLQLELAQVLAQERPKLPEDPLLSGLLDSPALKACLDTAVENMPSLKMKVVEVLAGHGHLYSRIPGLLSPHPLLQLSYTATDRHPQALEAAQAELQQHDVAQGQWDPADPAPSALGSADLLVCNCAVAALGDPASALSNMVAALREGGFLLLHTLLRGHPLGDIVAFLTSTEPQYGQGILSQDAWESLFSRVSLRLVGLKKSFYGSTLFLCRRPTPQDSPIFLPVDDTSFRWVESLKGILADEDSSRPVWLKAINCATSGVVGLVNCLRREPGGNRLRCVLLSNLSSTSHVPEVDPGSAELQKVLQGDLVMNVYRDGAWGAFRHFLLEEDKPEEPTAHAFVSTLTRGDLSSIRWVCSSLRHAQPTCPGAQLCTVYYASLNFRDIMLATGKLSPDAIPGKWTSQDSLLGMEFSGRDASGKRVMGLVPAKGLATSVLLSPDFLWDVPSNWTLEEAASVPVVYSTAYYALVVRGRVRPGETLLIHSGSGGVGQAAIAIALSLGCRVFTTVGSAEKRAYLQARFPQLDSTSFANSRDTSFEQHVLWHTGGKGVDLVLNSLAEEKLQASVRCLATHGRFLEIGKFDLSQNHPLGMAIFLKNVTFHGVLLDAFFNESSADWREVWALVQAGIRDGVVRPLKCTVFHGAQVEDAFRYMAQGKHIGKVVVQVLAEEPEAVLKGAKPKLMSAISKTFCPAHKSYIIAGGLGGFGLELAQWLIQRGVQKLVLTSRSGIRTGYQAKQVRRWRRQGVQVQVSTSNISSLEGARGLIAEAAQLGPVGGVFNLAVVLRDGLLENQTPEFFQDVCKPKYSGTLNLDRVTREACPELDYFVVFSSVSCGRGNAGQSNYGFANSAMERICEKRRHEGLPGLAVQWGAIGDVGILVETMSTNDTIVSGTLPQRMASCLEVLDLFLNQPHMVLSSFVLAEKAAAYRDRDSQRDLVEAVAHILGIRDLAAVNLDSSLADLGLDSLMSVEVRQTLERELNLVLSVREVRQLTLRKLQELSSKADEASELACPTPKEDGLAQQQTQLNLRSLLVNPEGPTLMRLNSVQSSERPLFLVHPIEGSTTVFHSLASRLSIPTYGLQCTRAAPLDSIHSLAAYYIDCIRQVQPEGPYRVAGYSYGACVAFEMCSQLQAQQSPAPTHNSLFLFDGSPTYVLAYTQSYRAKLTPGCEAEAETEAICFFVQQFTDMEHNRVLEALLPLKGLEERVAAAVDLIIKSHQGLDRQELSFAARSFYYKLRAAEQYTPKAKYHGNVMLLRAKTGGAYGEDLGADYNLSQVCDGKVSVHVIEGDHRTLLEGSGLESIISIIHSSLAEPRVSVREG

With `CCCCCOC(=O)c1ccccc1C(=O)OCCCCC`, the result in assay [1], in [2], in [3], in assay [4], in assay [5] and in assay [6] was inactive. For the same compound, the outcome in assay [7], in [8], in assay [9], in assay [10], in assay [11] and in [12] was inactive. Besides, the compound was called inactive in assay [13], in assay [14], in [15], in assay [16] and in assay [17].

By AC50 is commonly meant the concentration giving half of the maximal activity seen. Consider `Nc1ccc(Oc2ccc(N)cc2)cc1`, for which the outcome in assay [1], in assay [2], in [3], in assay [4], in assay [12] and in [13] was inactive. Further, the compound was classed as inactive in assay [15], in assay [16] and in assay [17]. For the same compound, the AC50 in assay [5] was 24.2 µM (active); in assay [6], 5.04 µM (active); in [7], 0.493 µM (active); in assay [18] it was 26.9 µM (active); in [8] it was 1.21 µM (active); in assay [11] it was 9.14 µM (active).

With `Cc1cccc(N)c1N`, the AC50 in assay [1] was 33.9 µM (active); in assay [3], 31.9 µM (active) and 66.9 µM (active); in assay [6], 27 µM (active); in [11] it was 15.4 µM (active); in assay [13], 33.4 µM (active); in assay [16] it was 50 µM (active). Further, in assay [17], the AC50 was 61.7 µM (active). Moreover, the compound was called inactive in [1], in [2], in assay [5], in assay [7], in assay [18] and in [8]. Further, the call in assay [12] and in [15] was inactive.

For the compound `ClCCOCCCl`, the compound was classed as inactive in [1], in assay [2], in assay [3], in assay [4], in assay [12] and in assay [13]. In addition, the compound was classed as inactive in assay [15], in assay [16], in assay [19] and in [17].

`Nc1ccc(Cl)cc1N`: the AC50 is 39.2 µM (active) in assay [1]; 31.3 µM (active) in [2]; 45.3 µM (active) in [3]; 1.41 µM (active) in assay [6]; 1.89 µM (active) in assay [11]; 37.9 µM (active) in assay [13]. Besides, the AC50 in assay [15] is 11.4 µM (active); in [19], 18.7 µM (active); in [17] it was 23.1 µM (active). Besides, the compound was classed as inactive in assay [1], in [2], in assay [3], in assay [5], in [20] and in [7]. The compound was classed as inactive in [18], in assay [8], in [14] and in assay [16].

With `CCNS(=O)(=O)C(F)(F)C(F)(F)C(F)(F)C(F)(F)C(F)(F)C(F)(F)C(F)(F)C(F)(F)F`, the compound was classed as inactive in assay [1], in assay [2], in assay [3], in [4], in assay [12] and in assay [15]. The compound was classed as inactive in [16] and in assay [19]. The AC50 in assay [13] was 48.2 µM (active); in assay [17], 75.9 µM (active).

Take `Nc1ccc([N+](=O)[O-])cc1`: the compound was called inactive in assay [1], in [2], in assay [3], in [12], in assay [13] and in [14]. Further, the outcome in assay [15], in [16] and in assay [17] was inactive. Moreover, the half-maximal activity concentration (AC50) in assay [2] was 26.9 µM (active).

Turning to `CCCCCCCCCCCCCN1CC(C)OC(C)C1` (stereo not given), the AC50 in [1] was 72.5 µM (active); in assay [2], 81.7 µM (active); in assay [5] it was 9.71 µM (active); in assay [6], 12.5 µM (active); in assay [8], 6.39 µM (active); in [11], 8.46 µM (active). The compound was classed as inactive in assay [2], in assay [3], in assay [4], in assay [7], in [18] and in assay [9]. The outcome in assay [10], in assay [13], in assay [14], in [15], in [16] and in assay [19] was inactive. Further, the result in assay [17] was inactive.
